Source: PubChem (National Center for Advancing Translational Sciences (NCATS))
ATXN2 expr inh = ATXN2 expression inhibition. HEK-293 ATXN2-luciferase reporter, luminescence, 24 h. Potency, µM (highest dose often 57 µM), hits mostly inhibitors. 360,000 tested, 0.72% active; further: nearly all actives have a fitted effect of over 55% in size
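ATXN2-luciferase reporter cells (luciferase flanked by upstream and downstream ATXN2 gene portions) were treated 24 h at 37 °C with compounds at up to 57 uM. SteadyGlo luminescence gave expression; GF-AFC fluorescence gave viability.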
12-LOX inh = ALOX12 (human) lipoxygenase inhibition | P18054 | purified 12hLO, xylenol orange hydroperoxide absorbance | Potency, µM (series often up to 108 µM), most hits filed as inhibitors | 580,000 tested, 1.1% active | AID 1671190
Target sequence (P18054 whole entry, looked up): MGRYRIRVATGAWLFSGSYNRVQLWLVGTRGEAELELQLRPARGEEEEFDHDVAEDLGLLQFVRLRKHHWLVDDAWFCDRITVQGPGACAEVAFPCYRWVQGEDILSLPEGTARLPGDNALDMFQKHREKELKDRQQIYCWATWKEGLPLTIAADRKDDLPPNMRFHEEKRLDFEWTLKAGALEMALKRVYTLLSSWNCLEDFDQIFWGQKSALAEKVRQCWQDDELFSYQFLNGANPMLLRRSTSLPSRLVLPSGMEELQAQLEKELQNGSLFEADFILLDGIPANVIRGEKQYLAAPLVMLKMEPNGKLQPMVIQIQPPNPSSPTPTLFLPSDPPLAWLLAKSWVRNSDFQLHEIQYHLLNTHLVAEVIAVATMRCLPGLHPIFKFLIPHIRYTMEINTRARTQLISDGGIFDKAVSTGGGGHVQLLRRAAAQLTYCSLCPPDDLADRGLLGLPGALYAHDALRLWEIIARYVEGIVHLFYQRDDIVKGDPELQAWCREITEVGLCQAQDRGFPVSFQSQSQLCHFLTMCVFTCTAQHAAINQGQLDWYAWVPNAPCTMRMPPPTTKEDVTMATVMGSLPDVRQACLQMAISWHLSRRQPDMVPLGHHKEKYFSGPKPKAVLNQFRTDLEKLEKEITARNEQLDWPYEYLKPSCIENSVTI
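Purified human 12hLO at 150 nM in 25 mM Hepes, 0.01% Triton X-100, pH 7.0, preincubated 15 min at room temperature with compound. Reaction started with 40 uM arachidonic acid, 30 min at room temperature. Hydroperoxide measured by Fe-xylenol orange, 573/405 nm absorbance ratio.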
S2 tox = cell viability loss in ATXN counter-screen | S2 cells (HEK-293 line with an ATXN2-luciferase reporter) viability, CellTiter-Fluor protease fluorescence, 24 h | Potency, µM (titrated, usually from 56.7 µM), most hits filed as cytotoxic | 400,000 tested, 0.49% active; further: nearly all actives have a fitted effect of over 40% in size
HepG2 tox = counter-screen for TGF-b inhibitors: cytotoxicity in HepG2 cells; HepG2 CAGA-GFP viability, ATP luminescence, 18 h; Potency, µM (doses to about 46.1 µM), hits mostly cytotoxic; 410,000 tested, 0.76% active
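HepG2 CAGA-GFP cells (1000/well, DMEM with 1% FBS) received compound, then TGF-beta at 500 pg/mL final, and were incubated 18 hours at 37 degrees C. Viability was read by CellTiter-Glo luminescence. Media-only wells were set as complete cell-killing and DMSO as no toxicity.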
TGFb inhibitor = blocks TGF-b signaling | HepG2 CAGA-GFP TGF-b/SMAD3 reporter, GFP fluorescence, 18 h; TGF-beta stimulated, 500 pg/mL final | Potency, µM (highest dose often 46.1 µM), actives largely listed as inhibitors | 410,000 tested, 1.2% active; further: nearly all actives have a fitted effect of over 65% in size
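TGF-beta reporter screen: HEPG2 CAGA-GFP, 1% FBS, 500 pg/mL TGF-beta final, 18 h; per-cell GFP summed per well; curves fitted and categorized by class.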
Numbers stand for hits; n = inactive; u = inconclusive; x = no result shown; ! = not active in a repeat; [ ] = dose if it differs, or a comment. Rows were chosen to be rich in hits. Some 2.7% of all compounds tested hit in one or more screens of this group. The call rests on the fitted dose curve; in most records, active means well fitted curve in the direction sought with a large enough effect; inconclusive means small, poorly fitted or top-dose-only effect, or another doubt; inactive means no such curve, though single readings can be large; an effect the other way counts as inactive or inconclusive.

SMILES	ATXN2 expr inh	12-LOX inh	S2 tox	HepG2 tox	TGFb inhibitor
Cc1cccc(OCCc2noc(C3CCCCN3S(=O)(=O)c3cn(C)cn3)n2)c1 (configuration not stated)	x	n	x	x	x
CCN1/C(=C/c2ccc3cc(C)ccc3[n+]2CC)Sc2ccc3sccc3c21	u	x	n	n	n
COc1ccc(C(=O)Nc2ccc3oc(-c4ccccc4C)nc3c2)cc1	x	n	x	x	x
COc1ccc(Cl)cc1NC(=O)c1c(NCc2cccs2)sc2c1CCC(C)C2 (configuration not stated)	u	n	u	n	u
C=CCNC(=S)N/N=C/c1ccccc1C(F)(F)F	x	n	x	x	x
N#Cc1ccc(C23CC4(C2)[C@H](CN(P(=O)(c2ccccc2)c2ccccc2)[C@@H]4c2ccccc2)C3c2ccc(Cl)nc2)cc1 (some centres not stated)	n	x	u	n	13µM
NS(=O)(=O)c1ccc(N=Nc2ccc(O)c3ncccc23)cc1	x	u	10µM	6.31µM	8.91µM
CC1=NN(c2ccccc2)C(=O)/C1=C\C=C\c1ccccc1	u	u	u	n	8.9µM
CCOc1ccc2c(ccc(/C=C/c3cc(C)c4cccnc4c3O)[n+]2C)c1	u	x	7.52µM	n	7.08µM
CCOC(=O)c1cc(CC)sc1NC(=O)c1ccc(N2C(=O)CCC2=O)cc1	n	n	n	3.55µM	n
COCCn1c(SCC#N)nnc1-c1ccc(Cl)cc1	x	n	x	x	x
COCCn1cnnc1SC(C)C(=O)c1cccc(Cl)c1 (configuration not stated)	x	n	x	x	x
COc1ccc(C(=O)Nc2ccc(OCc3ccccc3)cc2)cc1[N+](=O)[O-]	x	n	x	n	n
CC1CCN(C(CNC(=O)c2ccccc2C(F)(F)F)C(C)C)CC1 (configuration not stated)	x	n	x	x	x
O=C(C=C(O)c1ccc(Cl)cc1)C(=O)NNC(=O)C(O)(c1ccccc1)c1ccccc1	n	14µM	n	n	n
CCOC(=O)C1CCN(Cc2ccc(O)c3ncccc23)CC1	n	u	u	7.94µM	u
CC(C)CC1Nc2ncnc(N3CCOCC3)c2N(Cc2ccc(Cl)cc2)C1=O (configuration not stated)	n	7.9µM!	n	n	n
COc1cccc(-c2ccc(COc3ccc4c(cnn4CCC(=O)O)c3)cc2)c1F	x	n	x	x	x
COc1ccc(-c2nc(-c3ccccn3)ncc2S(C)(=O)=O)cc1	n[11.3 µM]	n	n	n	n
O=C1C=CC2(O[C@H](c3ccccc3)[C@@H](c3ccccc3)O2)[C@H](Sc2ccccc2O)C1	4µM	u	x	n	2.8µM
Cc1cccc(C(=O)NC(NC(C)C)C(Cl)(Cl)Cl)c1 (configuration not stated)	x	n	x	x	x
COC(=O)c1ccc(C2NC(C(=O)O)CS2)cc1 (configuration not stated)	n	n	n	n	n
CCC1Oc2ccc(NS(=O)(=O)c3ccccc3)cc2CN(Cc2ccc(F)cc2)C1=O (configuration not stated)	x	14µM	x	x	x
Cc1sc2ncnc(N3CCC(C(=O)N(C)CC(=O)Nc4cccc(F)c4)CC3)c2c1C	x	n	n	n	n
Cc1cc(C)n(CC(O)Cn2c3ccc(Cl)cc3c3cc(Cl)ccc32)c(=O)n1 (configuration not stated)	32µM	n	u	n	u
SMILES	ATXN2 expr inh	12-LOX inh	S2 tox	HepG2 tox	TGFb inhibitor
C=CCOc1ccccc1N	x	5.6µM	x	x	x
CC(NC(=O)CCC1CCCO1)C1CCCO1 (configuration not stated)	x	n	x	x	x
Cc1ccc(-n2[nH]c(C)c(/C=N/NC(=O)c3ccc([N+](=O)[O-])cc3)c2=O)c(C)c1	x	n	x	x	x
CC(/C=C/C=C/c1ccccc1)=N/NC(=O)c1ccc2c(c1)OCCO2	n	n	n	11µM	n
Cc1cc(=S)n2ccccc2n1	x	n	x	x	x
COc1ccc(NC(=O)CSc2nc3c(=O)[nH]cnc3n2-c2ccc(C)cc2)cc1OC	x	n	x	x	x
C#CCN(C)Cc1nc(C2(O)CCN(CC3CCCCC3)CC2)cs1	x	n	x	x	x
COc1ccc(-c2nc(S(=O)(=O)c3ccc4c(c3)OCCO4)c(N3CCN(C)CC3)o2)cc1	x	35µM	x	x	x
CN1C[C@H](NC(=O)NC2(c3ccccc3)CCOCC2)CCC[C@@H](C(=O)NCc2cc(F)cc(F)c2)CC1=O	x	22µM	x	x	x
Oc1ccc(C2C(c3ccccc3)=NN=C(c3ccc(Cl)cc3)N2O)c(O)c1 (configuration not stated)	n	32µM	n	n	u
O=C(c1ccccc1F)N1CCN(c2ccc([N+](=O)[O-])c3ncccc23)CC1	n	n	n	n	n
CS(=O)(=O)c1ccc(CN2C[C@@H]3C[C@H]2C(=O)N(Cc2ccc(OC(F)(F)F)cc2)c2ccccc2O3)cc1	x	n	x	x	x
O=C1/C(=C/c2cccnc2)CC/C1=C\c1cccnc1	u	n	u	n	n
COc1ccc(C2CC(c3cccc(Br)c3)=NN2c2ccc(S(N)(=O)=O)cc2)cc1 (configuration not stated)	u	u	x	n	u
O=C(NCCc1ccccc1)c1ccc2c(c1)OCCO2	2.5µM	n	n	n	n
COc1ccc(-c2ccc(C(=O)NCc3ccc(N4CCN(C)CC4)cc3)c3occc23)c(C)c1	u	u	25µM	11µM	u
Cc1cc(C)c(S(=O)(=O)Nc2cnc3ccccc3c2)c(C)c1	n	16µM!	n	n	u
CCC1CCCCN1S(=O)(=O)c1cc(C(=O)Nc2ccc(C)c(F)c2)ccc1F (configuration not stated)	x	u	x	n	11.2µM
C/C(=N\O)c1ccc(OCCCCCOc2ccc(/C(C)=N/O)cc2)cc1	x	n	x	x	x
O=C(NCCc1ccccc1)c1ccc2c(c1)OCCCO2	0.71µM	u	n	n	n
Cc1ccc(S(=O)(=O)CNC(=S)c2cccc(Cl)c2)cc1	u	10µM	n	n	u
COc1ccc(OCc2cccc(C(=O)Nn3cc([N+](=O)[O-])cn3)c2)cc1	1µM	n	n	n	n
COc1ccc(Cl)cc1C(=O)NNC(=S)NC(=O)c1cc(-c2ccc(Cl)cc2)nc2ccccc12	n	50µM	n	n	n
CS(=O)(=O)c1ccc(C(=O)OCC(=O)N2CCN(CCC3CCCCC3)CC2)cc1[N+](=O)[O-]	3.5µM	n	u	3.2µM	4µM
O=C1C2CCCN2C(=O)N1CCCN1CCN(c2cccc(Br)c2)CC1 (configuration not stated)	n	3.98µM	n	n	n
SMILES	ATXN2 expr inh	12-LOX inh	S2 tox	HepG2 tox	TGFb inhibitor
CCN1CCN(Cc2ccc(NC(=O)c3ccc(C)c(/C=C/c4cnc(Nc5cc(N6CCNCC6)nc(C)n5)cn4)c3)cc2C(F)(F)F)CC1	12.6µM!	x	n	17.8µM	u
COc1cc(-n2nc(C)c3c2OC(N)=C(C#N)C3c2ccccc2)c(Cl)c(Br)c1O (configuration not stated)	n	x	14µM	n	u
COc1cccc2c1C(=O)C=C(C)C2=O	u	u	x	n	u
COc1ccc(-c2nc3cc(NC(=O)CC(C)C)ccc3o2)cc1OC	x	n	x	x	x
O=C(/C(=C/c1ccc(F)cc1)c1nc2ccccc2o1)c1ccccc1	x	n	x	x	x
OC(CNCCc1ccc(C(F)(F)F)cc1)COc1ccc2ccccc2c1 (configuration not stated)	28µM	u	x	n	u
COc1cccc(C(=O)NC(c2ccc(Cl)cc2)c2cc(Cl)c3cccnc3c2O)c1 (configuration not stated)	u	n	n	n	u
